Measurements: PubChem BioAssay

Tests used:
[1] = tested on: Human papillomavirus type 1a protein E7 (residues 44-93); assay: small molecules binding HPV E7 44-93 – biochemical, small-molecule microarray, residues 44-93, 635 nm fluorescence, primary screen (AID 1108); details: fluorescence 635 nm, higher = more signal;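 note: E7 fragment applied at 1 µg/mL in TBST for 1 h at 4 C; score combines spot fluorescence with its signal to noise ratio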
[2] = hepatitis C replication reporter changes, two-sided – Huh7 cells, luciferase reporter, HCV replication inhibitor project, primary screen (AID 1109); details: Huh7 HCV replicon luciferase reporter, 48 h; higher = more signal;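 note: huh7 hepatoma cells harbouring a luciferase neomycin HCV replicon reporter; luciferase luminescence as measure of HCV replicon replication; test concentration not given here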
[3] = biological target: Left-right determination factor 2 (Homo sapiens) (UniProt O00292); assay: small molecules binding LEFTY2 protein – biochemical, small-molecule microarray, 635 nm fluorescence scan, primary screen (AID 1110); details: higher = more signal
Left-right determination factor 2 (Homo sapiens), sequence (O00292 whole entry, looked up): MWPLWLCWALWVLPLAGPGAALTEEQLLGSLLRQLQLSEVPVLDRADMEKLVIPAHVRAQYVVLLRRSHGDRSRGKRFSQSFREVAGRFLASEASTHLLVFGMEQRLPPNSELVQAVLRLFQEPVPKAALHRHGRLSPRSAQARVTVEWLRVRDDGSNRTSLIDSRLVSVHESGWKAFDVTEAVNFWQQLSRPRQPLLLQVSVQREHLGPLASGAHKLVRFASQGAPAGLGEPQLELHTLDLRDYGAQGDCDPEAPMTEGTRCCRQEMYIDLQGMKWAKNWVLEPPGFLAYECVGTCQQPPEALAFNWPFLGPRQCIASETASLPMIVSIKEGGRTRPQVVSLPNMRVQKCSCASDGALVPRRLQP

[4] = biological target: Calmodulin-1 (Homo sapiens) (UniProt P0DP23); assay: small molecules binding calmodulin-1 with EGTA – biochemical, small-molecule microarray, Cy5-labelled CALM1, profiling panel (AID 1111); details: Cy5-CALM1 binding fluorescence, higher = more signal;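 note: labelled calmodulin applied in Tris saline Tween buffer holding calcium plus EGTA and DTT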
[5] = biological target: Calmodulin-1 (Homo sapiens) (UniProt P0DP23); assay: small molecules binding Ca-loaded calmodulin-1 – biochemical, small-molecule microarray, Cy5-labelled CALM1, plus calcium, artefact control for SMM control-protein annotation, profiling panel (AID 1112); details: Cy5-CALM1 binding fluorescence, higher = more signal;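 note: score merges spot fluorescence with signal to noise from triplicate slides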
[6] = probe aWnt5a binding to arrayed compounds – biochemical, biotinylated probe, 635/667 nm fluorescence, primary screen (AID 1113); details: small-molecule microarray, higher = more signal;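 note: score merges 667 nm fluorescence intensity with signal-to-noise per printed feature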
[7] = probe aShh binding to arrayed compounds – biochemical, biotinylated probe, 635/667 nm fluorescence, primary screen (AID 1114); details: small-molecule microarray, higher = more signal;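 note: probe is biotin-labelled aShh protein from a stem cell growth factor screen; measures binding of labelled protein to compounds printed on the slide; score merges feature fluorescence at 667 nm with signal-to-noise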
[8] = probe aNog binding to arrayed compounds – biochemical, biotinylated probe, 635/667 nm fluorescence, primary screen (AID 1115); details: small-molecule microarray, higher = more signal;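 note: probe is biotinylated aNog protein used at 0.15 µg/mL for 1 h at 4 C; z-score combines 667 nm fluorescence of each spot with its signal to noise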
[9] = biological target: Torsin-1A-interacting protein 1 (Homo sapiens) (UniProt Q5JTV8); assay: compound microarray binding of lysate hLAP1 – cell lysate, small-molecule microarray, COS7 lysate, 635/667 nm fluorescence, primary screen (AID 1116); details: 635 nm fluorescence, higher = more signal
Torsin-1A-interacting protein 1 (Homo sapiens), sequence (Q5JTV8 whole entry, looked up): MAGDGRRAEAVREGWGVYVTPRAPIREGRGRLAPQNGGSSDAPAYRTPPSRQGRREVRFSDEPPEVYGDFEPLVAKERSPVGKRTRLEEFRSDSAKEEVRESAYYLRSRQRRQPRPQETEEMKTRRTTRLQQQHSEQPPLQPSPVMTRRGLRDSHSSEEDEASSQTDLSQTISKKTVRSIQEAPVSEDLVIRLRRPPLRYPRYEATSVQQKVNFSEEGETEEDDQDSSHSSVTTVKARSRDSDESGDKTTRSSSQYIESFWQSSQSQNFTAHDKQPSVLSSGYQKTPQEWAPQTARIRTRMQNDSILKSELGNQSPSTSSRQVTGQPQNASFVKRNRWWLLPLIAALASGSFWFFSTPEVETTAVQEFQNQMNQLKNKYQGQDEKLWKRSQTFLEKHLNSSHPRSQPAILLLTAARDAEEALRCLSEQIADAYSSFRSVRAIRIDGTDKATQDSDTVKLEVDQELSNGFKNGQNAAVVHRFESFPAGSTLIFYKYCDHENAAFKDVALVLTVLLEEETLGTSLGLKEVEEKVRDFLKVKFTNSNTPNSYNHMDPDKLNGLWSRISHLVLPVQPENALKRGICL

[10] = biological target: Alpha-bungarotoxin (Bungarus multicinctus) (UniProt P60615); assay: compounds binding labelled alpha-BTX control protein – biochemical, small-molecule microarray, Alexa647 label, 635/667 nm fluorescence, artefact control for SMM control protein annotation, profiling panel (AID 1117); details: alpha-BTX-A647 binding fluorescence, higher = more signal
Alpha-bungarotoxin (Bungarus multicinctus), sequence (P60615 whole entry, looked up): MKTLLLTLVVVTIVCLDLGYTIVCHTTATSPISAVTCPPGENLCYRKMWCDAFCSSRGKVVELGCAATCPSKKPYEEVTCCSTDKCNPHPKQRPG

Compound	composite z-score [1]	z-score [2]	composite z-score [3]	composite z-score [4]	composite z-score [5]	composite z-score [6]	composite z-score [7]	composite z-score [8]	composite z-score [9]	composite z-score [10]
[N-]=[N+]=Nc1ccccc1[C@@H]1OC(c2ccc(OCCCO)cc2)=N[C@]1(CCS(=O)(=O)c1ccccc1)C(=O)N1CCOCC1	1.03	2.34	0.647	1.74	0.764	0.16	0.326	0.939	1.42	2.84
O=C1OCCC=C[C@H]2OC34C=CCN(c5ccc6ccccc6c5)C(=O)[C@H]3N(CCCCCO)C(=O)[C@@H]4C12 (stereo not given in full)	0.444	-0.345	-1.05	-0.491	-0.0432	-0.147	-0.0011	0.438	1.92	-0.264
CN1C(=O)C2C(C1=O)C1C=C(CCCO)C2C(c2cccs2)N1C (stereo not given)	0.0537	-0.999	-0.676	0.203	0.451	-0.0462	0.469	-0.395	-0.646	-0.513
COC(=O)[C@@]1(Cc2ccccc2)[C@H]2c3cc(C(=O)N4CCCC4)n(C)c3C[C@H]2CN1C(=O)c1ccccc1	0.123	-1.45	-0.302	2.57	0.961	-0.0481	-0.2	0.268	1.28	0.455
COC(=O)[C@@]1(Cc2ccc(OC)cc2)[C@H]2c3cc(C(=O)N(C)C)n(Cc4c(OC)[nH]cc(C)c4=O)c3C[C@H]2CN1C(=O)c1ccccc1	-0.117	-1.1	0.464	0.352	-0.117	-0.16	-0.352	-0.248	0.808	-0.0941
COCCOC(=O)N1C(=O)[C@@]2(c3cc(C#CCC(C(=O)OC)C(=O)OC)ccc31)[C@H](c1ccccc1OCCO)N1[C@H](c3ccccc3)[C@H](c3ccccc3)OC(=O)[C@H]1[C@@H]2C(N)=O	0.22	-2.2	0.32	1.25	0.648	0.027	-0.0055	0.141	1.21	2.37
COC(=O)C[C@H]1O[C@]2(C(=O)N(Cc3ccccc3)c3ccc(NC(C)=O)cc32)[C@@H](C)[C@@H]1[Si](C)(C)c1ccc(OC)cc1	0.866	-2.23	0.104	0.403	-0.352	-0.096	-0.2	0.188	0.538	0.226
COc1cc2c(cc1OC)CN(C(=O)[C@@H]1[C@H]3C(=O)O[C@H](c4ccccc4)[C@H](c4ccccc4)N3[C@H](c3ccccc3OCCO)[C@@]13C(=O)Nc1ccc(C#CCNC(N)=O)cc13)CC2	0.644	-1.01	0.17	1.36	0.478	0.0744	0.155	1.12	1.29	1.9
C=CCC(OC(C)=O)[C@@H]1[C@@H](N(Cc2ccc(-c3cccc(C(F)(F)F)c3)o2)C(=O)c2ccc(C)cc2)c2cc(OCCCO)ccc2N1C(=O)c1ccc(-c2ccccc2)cc1 (stereo not given in full)	-0.734	-0.094	-0.0524	-0.201	-0.147	-0.124	-0.16	-0.363	-0.178	-0.286
CO[C@H]1O[C@H](CO)[C@@H](OC(=O)Nc2ccc(Oc3ccccc3)cc2)[C@H](OC(=O)Nc2ccccc2)[C@H]1OC(=O)Nc1ccccc1	0.838	-2.88	0.62	1.26	-0.278	0.143	-0.0789	0.149	1.2	1.8
O=C1O[C@@H](c2ccccc2)[C@@H](c2ccccc2)N2[C@@H](c3ccc(O)cc3)[C@]3(C(=O)Nc4ccc(C#CC5=CCCCC5)cc43)[C@@H](C(=O)O)[C@H]12	0.2	0.0664	0.0765	2.02	0.999	-0.0077	0.123	0.413	1.55	1.17
C=CC(=C)C1=CCO[C@@H]1[C@H]1CCCN1S(=O)(=O)c1ccccc1[N+](=O)[O-]	-0.0291	-1.4	0.867	0.397	-0.112	-0.101	-0.0626	-0.175	0.169	0.537
O=C1O[C@@H](c2ccccc2)[C@@H](c2ccccc2)N2[C@@H](c3ccc(O)cc3)[C@]3(C(=O)Nc4ccc(C#CC5(O)CCCCCC5)cc43)[C@@H](C(=O)N3CCCCCCC3)[C@H]12	1.48	-1.29	1.43	2.6	1.61	1.45	2.73	3.67	4.7	3.03
NC(=O)NCC#Cc1ccc2c(c1)[C@]1(C(=O)N2)[C@H](C(=O)N2CCCCCCC2)[C@H]2C(=O)O[C@H](c3ccccc3)[C@H](c3ccccc3)N2[C@@H]1c1ccc(OCCO)cc1	1.18	-1.03	1.04	1.99	0.897	0.83	2.19	2.19	1.45	2.02
CC(C)c1ccc(NN2C(C(O)c3ccc(N(C)C)cc3)C=CC3C(=O)N(c4ccccc4)C(=O)C32)cc1 (stereo not given)	1.42	1.61	0.0148	1.44	0.176	0.0317	0.13	0.842	0.488	1.73
O=C(NCc1ccccc1)[C@]1(CCS(=O)(=O)c2ccccc2)N=C(c2ccc(OCCCO)cc2)O[C@@H]1c1ccccc1	1.15	-2.05	0.554	1.53	0.206	0.0579	0.182	0.0539	0.51	0.452
C=C(COC)/C(=C/C[C@H](OC(=O)c1ccncc1)c1cccc(OCCO)c1)c1cc(C(=O)OC)ccc1OC	-1.16	-1.67	0.229	-0.0871	-0.46	-0.156	-0.0769	-0.104	0.516	1.29

Compound	composite z-score [1]	z-score [2]	composite z-score [3]	composite z-score [4]	composite z-score [5]	composite z-score [6]	composite z-score [7]	composite z-score [8]	composite z-score [9]	composite z-score [10]
COC(=O)C[C@@H]1C[C@H](C)[C@]2(O1)C(=O)N(Cc1ccccc1)c1ccc(NC(C)=O)cc12	-0.654	-0.249	0.266	-0.595	-0.324	-0.311	-0.543	0.0034	0.458	-0.194
O=C1O[C@@H](c2ccccc2)[C@@H](c2ccccc2)N2[C@@H](c3ccc(OCCO)cc3)[C@]3(C(=O)Nc4ccccc43)[C@@H](C(=O)Nc3nc4ccccc4s3)[C@H]12	1.44	-2.66	1.05	1.67	0.241	0.105	0.171	1.27	1.5	1.78
COC(=O)[C@]1(Cc2ccccc2N=[N+]=[N-])N=C(c2ccc(OCCCO)cc2)O[C@@H]1c1ccccc1N=[N+]=[N-]	-0.0688	-3.52	-0.0072	-0.062	-0.374	-0.129	-0.138	-0.51	0.412	0.019
O=C1C[C@@](C(=O)NC2CC2)(c2ccc([N+](=O)[O-])cc2)[C@@H](c2ccc(CO)cc2)N1CC12CC3CC(CC(C3)C1)C2	0.869	-2.39	-0.523	0.557	-0.0787	-0.0751	-0.147	0.11	0.471	0.601
COCCOC(=O)N1C(=O)[C@@]2(c3ccccc31)[C@H](c1ccc(O)cc1)N1[C@H](c3ccccc3)[C@H](c3ccccc3)OC(=O)[C@H]1[C@@H]2C(=O)N1CCc2cc(OC)c(OC)cc2C1	0.607	-1.47	1.01	0.889	0.579	-0.0819	-0.214	-0.533	0.811	0.789
CS(=O)(=O)CCOC(=O)C1=CC(c2ccc(CO)cc2)=CC(C2CC2)N(Cc2cc3c(cc2Br)OCO3)C=C1C(=O)OCCS(C)(=O)=O (stereo not given)	1.41	-2.3	0.462	1.38	0.23	-0.0124	0.171	0.446	1.18	1.77
CCOC(=O)C1=CC[C@@H](c2ccccc2Cl)N(S(=O)(=O)c2ccc(C)cc2)C1	0.948	-2.7	-0.462	1.52	0.784	-0.117	-0.167	1.25	1.56	0.407
O=C1O[C@H](c2ccccc2)[C@H](c2ccccc2)N2[C@H]1[C@@H](C(=O)NC[C@H](O)c1ccccc1)[C@]1(C(=O)Nc3ccc(C#CCCO)cc31)[C@H]2c1ccc(O)cc1	-0.453	-1.07	-0.47	-0.6	-0.158	-0.202	0.0469	-0.0725	0.0234	-1.61
C[C@H]1NC(=O)[C@H](Cc2ccccc2)NC(=O)[C@@]23C(=O)N[C@@H](Cc4ccccc4)C2[C@H](C)[C@@]2(C)O[C@H]2C3/C=C/C/C=C\CNC1=O (stereo not given in full)	-0.794	0.136	0.133	-0.638	-0.859	-0.146	-0.324	-0.429	-0.214	-0.407
Cc1ccc(S[C@]2(C(=O)NCC(C)C)CC(=O)N(Cc3ccccc3)[C@@H]2c2ccc(CO)cc2I)cc1	1.29	-2.6	0.118	0.425	0.473	-0.063	-0.196	-0.67	0.0825	0.545
CC(=O)NCCCC[C@@H]1NC(=O)[C@@H]2C[C@H](C(=O)NCCCCCCNC(=O)CS)[C@H](c3ccc(O)cc3)N2C1=O	1.07	0.391	-0.746	0.725	0.31	-0.211	-0.0643	-0.158	1.15	1.36
COC(=O)C(CC#Cc1ccc2c(c1)[C@]1(C(=O)N2)[C@H](C(=O)NC[C@H](O)c2ccccc2)[C@H]2C(=O)O[C@H](c3ccccc3)[C@H](c3ccccc3)N2[C@@H]1c1ccc(OCCO)cc1)C(=O)OC	1.45	-1.95	0.696	1.5	1.1	0.174	0.986	0.945	0.053	2.23
CC(C)C[C@@H]1NC(=O)[C@H]2C[C@@H](C(=O)NCCCCCCNC(=O)CS)[C@@H](c3cccc(OCCO)c3)N2C1=O	1.41	-0.117	1.45	0.83	-0.587	-0.001	-0.282	-0.152	1.95	1.17
O=C1O[C@H](c2ccccc2)[C@H](c2ccccc2)N2[C@H]1[C@@H](C(=O)N1CCN(c3ncccn3)CC1)[C@]1(C(=O)Nc3ccccc31)[C@H]2c1ccc(OCCO)cc1	1.42	-1.67	0.609	-0.316	-0.802	-0.0286	-0.0578	-0.0464	0.75	0.4
COc1ccc(CCNC(=O)[C@@H]2c3ccccc3C(=O)N(Cc3ccc(OC(F)(F)F)cc3)[C@H]2c2ccc(CO)cc2)cc1	1.38	-1.81	-0.264	0.107	-0.12	-0.146	-0.147	0.28	1	-0.0177
CCC(CC)C(O)C1C=CC2C(=O)N(c3ccccc3)C(=O)C2N1Nc1ccc(C#N)cc1 (stereo not given)	1.46	0.106	0.0717	1.67	0.55	0.275	0.57	1.78	0.602	1.08
